Data from PubChem BioAssay (NCI).
About 79,000 compounds went through this panel and 15% of them were active in at least one assay; those are over-represented in the sample as a whole. Active and inactive are the calls of the source. Cut-off read from the data, not from the text of the source: active = growth inhibition above about 70%; inactive = the rest.

Columns and labels:
[1] = NCI Yeast Anticancer Drug Screen. Data for the rad50 strain (AID 155);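 note: 0% = growth of vehicle-only cultures of the same strain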; settings: S. cerevisiae rad50 strain growth inhibition; at 50.0 µM; stronger effect = higher value
In short: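 Cells are treated with compound, grown, and their growth is then scored against vehicle-only cultures of the same repair-deficient yeast strain.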

[2] = NCI Yeast Anticancer Drug Screen. Data for the mec2-1 strain (AID 157); settings: S. cerevisiae mec2-1 strain, at 50.0 µM, stronger effect = higher value
In short: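 Compounds were applied to mec2-1 yeast cells. Their growth was then compared with that of vehicle-treated cultures to give growth inhibition.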

[3] = NCI Yeast Anticancer Drug Screen. Data for the sgs1 mgt1 strain (AID 161);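 note: 0% = growth of cultures given vehicle only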; settings: S. cerevisiae sgs1 mgt1 strain, at 50.0 µM, stronger effect = higher value
In short: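 Compounds are added to genetically altered yeast, and growth is compared with cultures given vehicle alone to give percent inhibition.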

[4] = NCI Yeast Anticancer Drug Screen. Data for the cln2 rad14 strain (AID 165);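 note: 0% = growth equal to vehicle treated cultures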; settings: S. cerevisiae cln2 rad14 strain, at 50.0 µM, stronger effect = higher value
In short: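 Strain: cln2 rad14 yeast, altered in cell cycle control and DNA damage repair. Read-out: growth inhibition vs vehicle.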

[5] = NCI Yeast Anticancer Drug Screen. Data for the bub3 strain (AID 167); settings: S. cerevisiae bub3 mutant strain, at 50.0 µM, stronger effect = higher value
In short: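 Part of a panel of yeast mutants defective in DNA damage repair or cell cycle regulation. Each strain is grown with compound, and inhibition is calculated relative to solvent-treated cultures.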

[6] = NCI Yeast Anticancer Drug Screen. Data for the mlh1 rad18 strain (AID 175); settings: S. cerevisiae mlh1 rad18 strain growth inhibition; at 50.0 µM; stronger effect = higher value
In short: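 A repair-deficient yeast strain is exposed to test compound, and growth is scored relative to vehicle-treated controls.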

Measured: growth inhibition

CCCC1(O)c2ccccc2-c2ccccc21
inactive: [1] 12.1% | [2] 17.9% | [3] -5.6% | [4] 14.9% | [5] 26.4% | [6] 17%

CCCCCCC1(C)CCC(=O)O1 (stereo unspecified)
inactive: [1] 15.3% | [2] 8.45% | [3] 6.2% | [4] -6.25% | [5] -5.9% | [6] 14.4%

CCCCCCCCn1c(C)nc2c(cnn2C)c1=O
inactive: [1] -9.6% | [2] -19.2% | [3] -6.15% | [4] 20.9% | [5] 36.1% | [6] 4.8%

CCCOC(=O)CNC(=O)OC(C)(C)C
inactive: [1] 17.6% | [2] 14.8% | [3] 1.15% | [4] 0.55% | [5] -4.95% | [6] -4.35%

CCCCCC(=O)C(C)(c1nc2nnc(NC(=O)Nc3ccc(Cl)cc3)n2[nH]c1=O)c1nc2nnc(NC(=O)Nc3ccc(Cl)cc3)n2[nH]c1=O
inactive: [1] -42.8% | [2] -21.6% | [3] -24.3% | [4] -45% | [5] -38.8% | [6] -32.5%

O=[N+]([O-])c1ccc(-c2ccncc2)cc1
inactive: [1] -32% | [2] -31.9% | [3] -19.4% | [4] 20.6% | [5] -18.1% | [6] -9.05%

CCCCCCOC(=O)C[n+]1ccc(C(N)=O)cc1
inactive: [1] 2.45% | [2] 17.1% | [3] -15.2% | [4] -14.8% | [5] -18.8% | [6] -1.9%

C=C(C)C12CC3CC/C(=N/O)C(C1)C3(N1CCOCC1)C/C2=N/O (stereo unspecified)
inactive: [1] -21.6% | [2] -18.9% | [3] -16.2% | [4] -12.3% | [5] -7.15% | [6] -25.9%

COc1ccc(N2C(=O)C(C)SC23C(=O)Nc2ccccc23)cc1 (stereo unspecified)
inactive: [1] 13.6% | [2] 20.4% | [3] 5.75% | [4] 2.5% | [5] 4.75% | [6] 18.8%

Fc1cccc(CSc2cnnc(SCc3cccc(F)c3)c2SCc2cccc(F)c2)c1
inactive: [1] -14.8% | [2] -7.1% | [3] -13.7% | [4] 14.6% | [5] -10.8% | [6] -32%

Oc1ccc(Cl)cc1/C=N/NC(=S)Nc1cccc2cccnc12
inactive: [1] 24.1% | [2] 12.6% | [3] 10.7% | [4] 20.6% | [5] 20.1% | [6] 15.7%

OC1c2ccccc2CC12Cc1ccccc1C2 (stereo unspecified)
inactive: [1] 36.1% | [2] 38.5% | [3] 37.3% | [4] 23.5% | [5] 26.6% | [6] 13.8%

CC1=NN(C(=O)CC(=O)Nc2ccc(C(=O)O)cc2)C(=O)C1N=Nc1ccc(S(N)(=O)=O)cc1 (stereo unspecified)
inactive: [1] -4.7% | [2] -15.8% | [3] -1.5% | [4] -24.3% | [5] 0.55% | [6] -5.95%

CN=CN(C)c1c2ccccc2nc2ccccc12
inactive: [1] 5.6% | [2] -11.3% | [3] -5.05% | [4] 10.7% | [5] 9.75% | [6] -1.25%

CC1(CO)C(O)CCC2(C)C1C(O)CC1CC3CC12CCC3(O)CO (stereo unspecified)
inactive: [1] -12.8% | [2] -17.9% | [3] 1.3% | [4] -0.8% | [5] -21.1% | [6] -22.1%

COc1ccc(CC(=O)O)cc1OC
inactive: [1] 23.9% | [2] 0.55% | [3] 17.6% | [4] -24.4% | [5] -5.95% | [6] 23.9%

COC(=O)C(C)Oc1ccc(O)cc1 (stereo unspecified)
inactive: [1] 21.7% | [2] -3% | [3] 5% | [4] 7.7% | [5] 19.7% | [6] 10.4%

COc1cccc(/C=C\C#N)c1
inactive: [1] -23.1% | [2] -1.3% | [3] -45% | [4] -7.05% | [5] -26.9% | [6] -22.1%

O=C(Cc1ccccc1)NN(Cc1ccccc1)Cc1ccccc1
inactive: [1] -14.8% | [2] -0.85% | [3] -2.95% | [4] -10.8% | [5] 23.9% | [6] 0.5%

CC(=O)Nc1ccc(C(O)/C(=N/N)c2nc3ccc(Cl)cc3[nH]c2=O)cc1 (stereo unspecified)
inactive: [1] 9.15% | [2] -8.9% | [3] -6% | [4] -1.1% | [5] 5.55% | [6] -26.9%

Nc1nc(Nc2ccccc2)nc(SCc2ccccc2)n1
inactive: [1] 9.7% | [2] 5.45% | [3] -5.5% | [4] -33.5% | [5] 0.15% | [6] 13.7%

O=C(Nc1ccc(F)cc1)C(=O)C(C(=O)c1ccccc1F)C1OC(=O)c2ccccc21 (stereo unspecified)
inactive: [1] 2.8% | [2] -0.05% | [3] -10.6% | [4] 1.55% | [5] -0.35% | [6] 2.25%

Cc1cccc(NC(=O)COc2c(C)cc(Cl)cc2Cl)c1
inactive: [1] 23.8% | [2] 15.5% | [3] 38.2% | [4] 0.45% | [5] 38% | [6] 14.8%

Cc1cccc(C2ON=C(c3ccccc3)N2C23CC4CC(CC(C4)C2)C3)c1 (stereo unspecified)
inactive: [1] -20.8% | [2] -0.35% | [3] -22.1% | [4] -2.45% | [5] 0.75% | [6] -33.5%

Cc1ncc2c(n1)NC(=O)NC2
inactive: [1] 17.1% | [2] 13.5% | [3] -16.6% | [4] 0.9% | [5] -23.1% | [6] -13.9%

COC(=O)c1cc(/C=C/C(=O)Cc2ccccc2)cn1S(=O)(=O)c1ccccc1
inactive: [1] -6.3% | [2] -9.6% | [3] -13.5% | [4] -23.9% | [5] 1.5% | [6] 1.9%

Cc1ccc2nc(CC(=O)c3ccccc3)c(CC(=O)c3ccccc3)nc2c1
inactive: [1] 0.7% | [2] -17% | [3] 2.25% | [4] 24.1% | [5] 0.15% | [6] -2.9%

CCC(O)CNCc1ccnc2ccc(OC)cc12 (stereo unspecified)
inactive: [1] 3.3% | [2] 2.9% | [3] 0.45% | [4] -45.4% | [5] -4.1% | [6] -12.1%

OCC1CSCC1CO (stereo unspecified)
inactive: [1] 8.6% | [2] 12.8% | [3] -4.7% | [4] 15.3% | [5] 11.7% | [6] 3.5%

CCCCSCCOC(=O)Nc1ccc(Cl)cc1
active: [1] 98.8% | [2] 99.3% | [3] 98% | [4] 95.7% | [5] 99.3% | [6] 98.8%

CCOC(=O)c1cc(-n2nnc3ccccc32)cn1C
inactive: [1] -4.7% | [2] -23.4% | [3] 0.35% | [4] -3.6% | [5] 19.4% | [6] -0.65%

C/C=C/[C@@H]1[C@H]2C(=O)[C@]3(Cl)[C@@H](/C=C/C)[C@@H]3C(=O)[C@@]12Cl
inactive: [1] 5.05% | [2] 6.1% | [3] 6.45% | [4] 12.8% | [5] 10% | [6] 29.6%

COC(=O)C1(C)C=CC(=O)C2(C)C1C(O)C1OC3CC(c4ccoc4)C(C)=C3C1(C)C2CC(=O)O (stereo unspecified)
inactive: [1] 19.9% | [2] -7% | [3] 20.1% | [4] 12.4% | [5] 10.8% | [6] -21.3%

CC(=O)NCC1(c2ccccc2)CCN(Cc2ccccc2)CC1
inactive: [1] -6.8% | [2] -17.3% | [3] -11.7% | [4] 5.7% | [5] -17% | [6] -14.2%

CC(C)C(CNC(=S)Nc1ccccc1)(c1ccccc1)c1ccccc1
inactive: [1] 6.9% | [2] 13.1% | [3] 5.25% | [4] 1.85% | [5] 8.95% | [6] 12.8%

S=C1NCC(c2ccccc2)CN1
inactive: [1] 0.5% | [2] 1.65% | [3] -2.55% | [4] 19.9% | [5] -7.95% | [6] -5.9%

Nc1cccc(S(=O)(=O)O)c1
inactive: [1] -27.1% | [2] -10.8% | [3] -36.2% | [4] -37.1% | [5] -13.8% | [6] -5.2%

CC(C)CC(C)(O)C(N)=O (stereo unspecified)
inactive: [1] -5.15% | [2] -7.55% | [3] -29% | [4] -21.8% | [5] 0.35% | [6] -4.95%

CC(C)[C@@H]1NC(=O)[C@@H]2N=C(O[C@H]2C)[C@H](C(C)C)NC(=O)C2N=C1O[C@H]2C
inactive: [1] 11% | [2] 4.75% | [3] 2.15% | [4] 9.45% | [5] 10.3% | [6] -34.1%

C=C(C)COC(=O)Nc1cccc(Cl)c1
inactive: [1] 58.9% | [2] -4.15% | [3] 4.7% | [4] 13.4% | [5] 10.2% | [6] 24.9%

CCOC(=O)c1ccc2c3c(ccc([N+](=O)[O-])c13)CC2
inactive: [1] -7% | [2] -6.25% | [3] -14% | [4] -1.9% | [5] 18.5% | [6] -8.35%
